From ChEMBL document CHEMBL4513216, “Probing the Open Global Health Chemical Diversity Library for Multistage-Active Starting Points for Next-Generation Antimalarials” (ACS Infect Dis, 2020) come the findings set out here.

In all, about 68,000 compounds went through this assay and about 2,700 (4%) showed an effect of 50% or more. For the sample, strong results were picked, then their nearest neighbours and some compounds at random.

This assay relates to Plasmodium berghei. As to the kind of experiment: Screen against P. berghei liver stage (PbLuc), transformed with Luciferase, at 2uM. Format: functional, HepG2. As to conditions: tested at 2 uM.
For the molecule `Cc1nc2c(c(N3CCCC(OCc4ccccn4)C3)n1)CCNCC2` (configuration not stated), the INHIBITION is 20.71%.

On to `COc1ccc(CCCN(C)C(=O)c2cc(Cl)c[nH]2)cc1OC`, for which the INHIBITION turned out to be 32.31%. The result for `c1csc(-c2nc(CN3CCOC(Cn4cccn4)C3)co2)c1` (configuration not stated) reads -25.44%. In the case of `Cc1ccc(SCCCNC(=O)c2cn(C3CCC(N)CC3)nn2)cc1` (configuration not stated), the INHIBITION was 18.63%. For the molecule `CO[C@@H]1CCN(Cc2ccoc2)C[C@@H]1Cc1ccccc1`, the INHIBITION came to 28.46%. In the case of `CCOC(=O)C1(Cc2ccccc2-c2ccccc2OC)CCNCC1`, the INHIBITION worked out at 29.68%. As to `CCSC1=Nc2c(cnn2-c2ccc(Cl)cc2)C2=NCCCN12`, the INHIBITION is 51.78%. For `c1ncn(CC2CCCN(Cc3nc(C4CC4)no3)C2)n1` (configuration not stated), the INHIBITION is reported as -8.84%.

Turning to `CC(C)NC(=O)N1CCOC2(CNC2)C1`, the INHIBITION was 44.13%. Turning to `Nc1cc2c(nn1)CCN(C(=O)c1csc(-c3ccco3)n1)C2`, the INHIBITION is reported as 64.9%. `Cc1cnn(CC2CCCN2C(=O)c2sccc2C#N)c1` (configuration not stated): the INHIBITION is 16.25%.

For the molecule `COc1ccc(F)cc1C(=O)C1CCCN(Cc2ccc(C)s2)C1` (configuration not stated), the INHIBITION is recorded as 49.02%. Consider `CN1CCN(C2COC3(CCN(Cc4ccsc4)CC3)C2)CC1` (configuration not stated), for which the INHIBITION is -0.38%. In the case of `c1ccc(-c2nc(CN3CCCC(Cn4cncn4)C3)cs2)cc1` (configuration not stated), the INHIBITION came out at -37.28%. The result for `COc1cc(CCC(=O)NC(C)(C)C)ccc1OCC(F)(F)F` reads -1.02%. As for `O=C(c1c[nH]cn1)N1CCCn2c(CN3CCCCC3)nnc2C1`, the INHIBITION came out at 51.26%. `O=C(c1ccnc(-n2ccnc2)c1)N1CCCC(n2ccnc2)C1` (configuration not stated): the INHIBITION is 70.27%. As for `Cc1sc(-c2ccco2)nc1C(=O)N(CC1CCOC1)C1CC1` (configuration not stated), the INHIBITION was found to be -33.43%. Consider `CCC(C)NC(=O)c1ccc(-c2ccco2)[nH]c1=O` (configuration not stated), for which the INHIBITION is reported as 31.51%. For `CC(NC1CCCC1)c1ccccc1-n1cccn1` (configuration not stated), the INHIBITION stood at 21.28%. As to `CC(CNC(=O)c1nnn(-c2ccccc2)c1C(F)(F)F)N(C)C` (configuration not stated), the INHIBITION came out at -10.14%.

For the molecule `Cc1nc(CN2CCCC(NCc3ccsc3)C2)no1` (configuration not stated), the INHIBITION worked out at 20.28%. The result for `Cc1nc(N2CCCC(C)C2)nc2cc(S(C)(=O)=O)ccc12` (configuration not stated) reads -24.78%; that for `O=C(Nc1cc(-c2ccccc2)on1)N1CC[C@H](O)C1`, -9.71%; that for `Cc1cccc(CN2CCN(C(=O)c3cnc(C)[nH]c3=O)CC2)c1`, 43.15%. Turning to `CN(C)S(=O)(=O)N1CCC2(CC1)CC(Oc1ccccn1)CO2` (configuration not stated), the INHIBITION came to 56.78%.

With `CCC(C(=O)Nc1ccc2nc(C)oc2c1)N1CCCC1=O` (configuration not stated), the INHIBITION worked out at 14.06%. Regarding `O=c1[nH][nH]cc1-c1ccnc(NCCc2cccnc2)n1`, the INHIBITION is on record as 7.4%. `CCOC1CC2(CCN(Cc3nccn3C)CC2)C1`: the INHIBITION was determined as 16.98%. On to `O=C(c1ccon1)N1CCCCC1c1nc2cc(F)ccc2[nH]1` (configuration not stated), for which the INHIBITION is on record as 14.79%.

As for `CCn1ccnc1CN(C)CC1CCCN1c1cccnn1` (configuration not stated), the INHIBITION turned out to be 55.52%. `COc1cccc(CC(=O)N2CCC3(CC2)OCCCC3O)c1OC` (configuration not stated): the INHIBITION is listed as 3.4%. As for `Fc1ccc(N2CCOC3(COCCN(c4ncccn4)C3)C2)cc1` (configuration not stated), the INHIBITION was determined as 26.31%. As for `COc1ncccc1NC(=O)N(Cc1ccc(C)o1)C1CC1`, the INHIBITION is 51.21%. To `O=C(Nc1cnn(CCN2CCOCC2)c1)c1cc(F)ccc1F` belongs 53.03%; to `CCN(C)Cc1n[nH]c(=O)n1-c1cc(F)ccc1C`, 5.78%. In the case of `Cc1cc(NC(=O)CN2CCc3cnc(C)nc3C2)on1`, the INHIBITION is recorded as 42.11%.

`CCN1C[C@H]2[C@@H](C1)N(C(=O)Cc1ccsc1)CC[C@H]2OC`: the INHIBITION is 48.52%. Take `Cc1nn(Cn2ccc(C(=O)N3CCCCCC3)n2)c(C)c1Cl`: the INHIBITION turned out to be 7.68%.

As for `OC1(CN2CCC(Cc3ncccn3)CC2)CCCCC1`, the INHIBITION was -9.61%. As for `Cc1c(C(=O)N2CCC(C(O)c3ccc(Cl)cc3)CC2)cnn1C` (configuration not stated), the INHIBITION is recorded as 10.22%. For `O=C(NCc1ccc(Cl)s1)c1cc(CN2CCCC(O)C2)on1` (configuration not stated), the INHIBITION is reported as 4.38%. For the molecule `CN(Cc1ncnn1C)C(=O)CCn1ccc2ccccc21`, the INHIBITION is reported as -2.19%.

In the case of `Cc1ccc(CN2CCCC23Cc2ccccc2CNC3=O)cc1` (configuration not stated), the INHIBITION is given as -14.74%. As for `CC(C)NC(=O)[C@@]12CCO[C@@H]1CCN(Cc1ccc3c(c1)OCO3)C2`, the INHIBITION is 50.85%. As for `O=S(=O)(CCN1CCOC(Cn2cccn2)C1)c1ccccc1` (configuration not stated), the INHIBITION is listed as -34.9%. Regarding `CCS(=O)(=O)N1CCC2(CN(Cc3ccc(C)o3)C2)C1`, the INHIBITION is given as 54.23%. As to `Cc1nc2ccccc2nc1NCc1cccc(OCC2CCCO2)c1` (configuration not stated), the INHIBITION is 17.25%. Turning to `CC(C)(C)C(CCO)NC(=O)Nc1ccncc1` (configuration not stated), the INHIBITION was 6.84%.

Regarding `Cc1ccc(C(=O)N2C[C@H](NS(C)(=O)=O)[C@@H](C(C)C)C2)cc1F`, the INHIBITION is -43.88%. For the molecule `COCC(O)CN(C)c1ccnc2ccc(Cl)cc12` (configuration not stated), the INHIBITION is reported as -33.34%.

Consider `CNC(=O)C1CN(C(=O)Cc2ccc(OC)cc2)Cc2cn(C)nc21` (configuration not stated), for which the INHIBITION is reported as 1.75%.
